# From PubChem BioAssay AID434970 (Sanford-Burnham Center for Chemical Genomics, 2010)
# The campaign covered roughly 11,000 compounds. About 310 (2.8%) were called active. Rule as the data show it: active = activity change below about -85%; inactive = the rest. The full list was thinned out, with actives kept by preference.
# Tested on: intestinal alkaline phosphatase [Mus musculus]
# Test: activators of mouse IAP, confirmation, biochemical, luminescence, single concentration (AID 434970)
# Conditions: purified mouse IAP, CDP-Star luminescence, 30 min, at 10 µM; activation factor: measured here: IAP activation factor, stronger effect = higher value; activity change, negative = activation: stronger effect = lower value
SMILES,activation factor,"activity change, negative = activation"
COc1ccc(NC(=O)N2CCCC2C(=O)Nc2ccc(C)c(Cl)c2)cc1 (configuration not stated),1.12,-12.4% (inactive)
FC(F)(F)c1ccc(NC(=S)NC2CCCCC2)cc1,1.25,-24.9% (inactive)
COc1ccc(C2=NOC(Cn3nc(-c4ccccc4)cc3C(=O)NCc3ccccc3OC)C2)cc1 (configuration not stated),1.68,-67.7% (inactive)
COc1ccc(Cc2nnc(NC(=O)C3CCCO3)s2)cc1OC (configuration not stated),1.01,-1.15% (inactive)
COC(=O)C1=NN(c2ccccc2)C2(S1)SC(C(C)=O)=C(C)N2c1ccccc1 (configuration not stated),0.92,8% (inactive)
O=C(c1cccs1)N1CCCC(c2ccccc2)C1 (configuration not stated),0.929,7.1% (inactive)
C#CCOCCOCCOCCNc1nc(N2CCN(C(=O)CCCCCCCCCCNC(=O)[C@H](CCCCN)n3cc(C)nn3)CC2)nc(N2CCN(C(=O)CCCCCCCCCCNC(=O)[C@@H]([C@H](C)CC)n3cc(CCCCCN)nn3)CC2)n1,3.63,-263% (active)
O=C(NCCc1ccccc1)c1nc2nc(-c3cccs3)cc(C(F)(F)F)n2n1,0.956,4.4% (inactive)
CCN(CC)C(=O)CSc1nc(-c2cccs2)cc(-c2cccs2)c1C#N,0.778,22.2% (inactive)
Cc1ccc(S(=O)(=O)N(C)C)cc1NC(=S)NC(C)CCCC(C)C (configuration not stated),1.26,-26.2% (inactive)
COc1cccc(-c2cc(C(F)(F)F)n3ncc(C(=O)NCC4CCCO4)c3n2)c1 (configuration not stated),1.05,-4.65% (inactive)
COc1ccc(Cl)cc1C(=O)Nc1ccc2c(c1)OCO2,1.1,-10.2% (inactive)
O=C(NCc1ccc2c(c1)OCO2)C1CCCN1C(=O)Nc1cccc(Cl)c1 (configuration not stated),1.03,-2.95% (inactive)
Oc1ccccc1C1=NOC(O)(C(F)F)C1 (configuration not stated),0.928,7.2% (inactive)
C#CCOCCOCCOCCNc1nc(N2CCN(C(=O)CCCCCCCCCCNC(=O)[C@H]([C@@H](C)CC)n3cc(CCCCCN)nn3)CC2)nc(N2CCN(C(=O)CCCCCCCCCCNC(=O)[C@H]([C@@H](C)CC)n3cc(CCCCN=C(N)N)nn3)CC2)n1,15.6,-1460% (active)
C[C@]12c3[nH]c4cc(-c5ccco5)ccc4c3CCN1C(=O)[C@@H](CC(=O)NCCN1CCOCC1)C[C@@H]2C(=O)N1CCOCC1,0.997,0.25% (inactive)
Cc1[nH]ccc(=O)c1OCc1c(Cl)cccc1Cl,0.957,4.3% (inactive)
COc1ccc(CNC(=S)Nc2ccc(F)c(Cl)c2)cc1OC,1.56,-56.2% (inactive)
O=C(Nc1ccc(Cl)c(Cl)c1)Nc1ccc(Br)cc1F,2.24,-124% (active)
Cc1onc(-c2ccccc2)c1CNC(=O)Nc1ccc(C(F)(F)F)cc1,1.99,-99.1% (active)
CC(C)(C)c1ccc(NC(=O)NC2CCCc3ccccc32)cc1 (configuration not stated),3.53,-253% (active)
Cc1ccc(NC(=O)Nc2cc(S(=O)(=O)N(C)C)ccc2C)cc1,1.84,-83.7% (inactive)
CCn1c(CNc2ccc(OC)cc2)nnc1SCC(=O)Nc1ccc(F)cc1,1.08,-7.7% (inactive)

SMILES,activation factor,"activity change, negative = activation"
CCSc1cc(C2C(C(=O)OC)=C(C)NC3=C2C(=O)CCC3)c(C)o1 (configuration not stated),0.954,4.65% (inactive)
COc1cccc(NC(=O)Nc2cccn(Cc3ccccc3)c2=O)c1,1.01,-1.1% (inactive)
COc1ccc(CN2C3CCCC2CC(NC(=O)Nc2ccccc2C)C3)cc1 (configuration not stated),2.43,-143% (active)
C=CCn1c(C)cc(C(=O)COC(=O)COc2ccccc2C#N)c1C,0.919,8.05% (inactive)
CC(C)CCNC(=O)NC(=O)CSc1nnc(COc2ccccc2Cl)o1,1.04,-4.3% (inactive)
Cc1cccc(NC(=O)NCCCCc2ccccc2)c1,2.38,-138% (active)
Fc1cc(NC(=S)NCc2ccc(CNC(=S)Nc3ccc(Cl)c(F)c3)cc2)ccc1Cl,1.44,-44.1% (inactive)
CC[C@]12c3[nH]c4cc(CCC(=O)N(C)C)ccc4c3CCN1C(=O)[C@@H](CC(=O)NCCCN(C)C)C[C@@H]2C(=O)N1CCN(C(=O)C2CC2)CC1,1.05,-4.6% (inactive)
Cc1ccc2[nH]c3c(NCc4ccccc4)ncnc3c2c1,2.49,-149% (active)
C#CCOCCOCCOCCNc1nc(N2CCN(C(=O)CCCCCCCCCCNC(=O)Cn3cc(CCCCCN)nn3)CC2)nc(N2CCN(C(=O)CCCCCCCCCCNC(=O)Cn3cc(C[C@@H](C)O)nn3)CC2)n1,2.22,-122% (active)
COc1ccc(OC)c(NC(=O)Cn2c(=O)n(CC(=O)NCc3ccco3)c(=O)c3ccccc32)c1,0.997,0.3% (inactive)
CN1CCN(C(CNS(=O)(=O)c2ccc(F)cc2)c2cccnc2)CC1 (configuration not stated),1.1,-10.1% (inactive)
O=C(CSc1nnc(C2CC2)n1Cc1ccccc1)N1CCN(S(=O)(=O)c2ccccc2)CC1,1.04,-4.25% (inactive)
COc1cccc(C(C)NC(=O)Nc2cccc(C(F)(F)F)c2)c1 (configuration not stated),3.84,-284% (active)
Cn1nnnc1SCC(=O)N1CCN(c2ccc(Cl)cc2)CC1,1.06,-5.85% (inactive)
CCN(CC)CCNC(=O)C1c2ccccc2C(=O)N(CCOC)C1c1ccc(F)cc1 (configuration not stated),0.972,2.85% (inactive)
Cc1ccc(SCCNC(=S)Nc2ccc(C)c(C)c2)cc1,1.46,-45.9% (inactive)
CCc1nc2sc3c(c2c(=O)n1N)CCC3,0.913,8.65% (inactive)
COc1ccc(C2=NOC(Cn3nc(-c4ccccc4)cc3C(=O)NCc3cccs3)C2)cc1 (configuration not stated),1.82,-81.5% (inactive)
O=C(Nc1ccc(Cl)c(Cl)c1)Nc1cc(C(=O)N2CCOCC2)ccc1N1CCCCC1,2.67,-167% (active)
C#CCOCCOCCOCCNc1nc(N2CCN(C(=O)CCCCCCCCCCNC(=O)Cn3cc(CCCCCN)nn3)CC2)nc(N2CCN(C(=O)CCCCCCCCCCNC(=O)[C@@H](CCSC)n3cc(CCO)nn3)CC2)n1,3.56,-256% (active)
O=C(Nc1scc(-c2ccccc2)c1C(=O)O)c1ccco1,0.964,3.6% (inactive)
COC(=O)[C@H](Cc1ccc(O)cc1)NC(=O)Cn1cnc2c(NCc3ccccc3)ncnc21,1.08,-8.5% (inactive)
